PubChem BioAssay
Results filed as inconclusive are left out. The source made the active and inactive calls.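 How the source made its calls, unless noted: active means normalized viability below 100% at a tested concentration; inactive means the rest.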

Columns and labels:
[1] = growth inhibition of DIPG glioma cells, dose response, cell-based, SU-DIPG-XVII, MIPE5.0, CellTiter-Glo, qHTS (AID 1347060; cut-off not given, nearly all actives have AC50 up to about 26 µM;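 further: cells exposed to compound for 48 hours before viability readout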); conditions: SU-DIPG-XVII viability, CellTiter-Glo ATP luminescence
[2] = growth inhibition of DIPG glioma cells, dose response, cell-based, JHH-DIPG-1, MIPE4.0, CellTiter-Glo, qHTS (AID 1347062; cut-off not given, nearly all actives have AC50 up to about 27 µM;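 further: cells exposed to compound for two days before readout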); conditions: JHH-DIPG-1 viability, CellTiter-Glo ATP luminescence
[3] = growth inhibition of DIPG glioma cells, dose response, cell-based, SU-DIPG-IV, MIPE4.0, CellTiter-Glo, qHTS (AID 1347063; cut-off not given, nearly all actives have AC50 up to about 30 µM;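 further: compound exposure lasted 48 hours before the viability readout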); conditions: SU-DIPG-IV viability, CellTiter-Glo ATP luminescence
[4] = growth inhibition of DIPG glioma cells, dose response, cell-based, SU-DIPG-XIII, MIPE5.0, CellTiter-Glo, qHTS (AID 1347064; cut-off not given, nearly all actives have AC50 up to about 23 µM;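 further: cells exposed to compound for 48 hours before the viability read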); conditions: SU-DIPG-XIII viability, CellTiter-Glo ATP luminescence
[5] = viability loss in pontine glioma line – cell-based, SU-DIPG-XXV, MIPE5.0, CellTiter-Glo, qHTS, dose response (AID 1347065; cut-off not given, nearly all actives have AC50 up to about 26 µM;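 further: cells exposed to compound for 48 hours before ATP readout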); conditions: CellTiter-Glo ATP luminescence
[6] = SU-DIPG-VI glioma cell viability, MIPE4.0 library, CellTiter-Glo luminescence, qHTS (AID 1347066; cut-off not given, nearly all actives have AC50 up to about 30 µM;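 further: cells exposed to compound for 48 hours before readout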); conditions: CellTiter-Glo ATP luminescence
[7] = JHH-DIPG-1 glioma cell viability, MIPE5.0 library, CellTiter-Glo luminescence, qHTS (AID 1347067; cut-off not given, nearly all actives have AC50 up to about 26 µM;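 further: cells exposed to compound for 48 hours before readout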); conditions: JHH-DIPG-1 glioma viability, CellTiter-Glo ATP luminescence
[8] = SU-DIPG-XXV glioma cell viability, MIPE5.0 library, qHTS (AID 1347068; cut-off not given, nearly all actives have IC50 up to about 30 µM;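 further: cells exposed to compound for 48 hours before viability readout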)
[9] = modifiers of HSF1 nuclear foci, imaging, Selleck Cancer Library (AID 1347162; in the data active means plate-normalised HSF1 focus index below about 0.46); conditions: human cells, at 10 µM; SSMD: measured here: HSF1 foci SSMD mean; cell count: measured here: cell number; plate-normalised HSF1 focus index: stronger effect = lower value
[10] = ovarian cancer cell viability with rucaparib, profiling panel, oncology-focused library, rucaparib conditional (AID 1508598); conditions: patient-derived ovarian cancer cells, CellTiter-Glo viability, 144 h, stronger effect = lower value
[11] = sensitizers of A549 cells to miR-34 induction, primary screen, imaging, A549 dox-inducible miR-34, nuclei and caspase counts (AID 1347080;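 active means compounds whose cell count with miR-34 switched on is under 0.7 times the count with it off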); conditions: A549 miR-34 inducible, Hoechst nuclei count, 48 h
[12] = survival rescue of mitochondrial mutant cells in low glucose, primary screen, MELAS cybrids, Rieske KO mouse fibroblasts, CellTiter-Glo (AID 1508586;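 active means mean z-score across replicates of 1.96 or higher in either the MELAS or the Rieske mutant cell line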;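 further: z relative to plate mean and SD of compound and empty wells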)
[13] = at 0.000305 µM, OCI-C5x cells, with rucaparib 10 µM, 100% = cells with rucaparib alone
[14] = at 0.000305 µM, OCI-C5x cells, without rucaparib
[15] = at 0.000305 µM, OCI-P5x cells, with rucaparib 20 µM, 100% = cells with rucaparib alone
[16] = at 0.000305 µM, OCI-P5x cells, without rucaparib
[17] = at 0.00122 µM, OCI-C5x cells, with rucaparib 10 µM, 100% = cells with rucaparib alone
[18] = at 0.00122 µM, OCI-C5x cells, without rucaparib
[19] = at 0.00122 µM, OCI-P5x cells, with rucaparib 20 µM, 100% = cells with rucaparib alone
[20] = at 0.00122 µM, OCI-P5x cells, without rucaparib
[21] = at 0.00488 µM, OCI-C5x cells, with rucaparib 10 µM, 100% = cells with rucaparib alone
[22] = at 0.00488 µM, OCI-C5x cells, without rucaparib
[23] = at 0.00488 µM, OCI-P5x cells, with rucaparib 20 µM, 100% = cells with rucaparib alone
[24] = at 0.00488 µM, OCI-P5x cells, without rucaparib
[25] = at 0.0195 µM, OCI-C5x cells, with rucaparib 10 µM, 100% = cells with rucaparib alone
[26] = at 0.0195 µM, OCI-C5x cells, without rucaparib
[27] = at 0.0195 µM, OCI-P5x cells, with rucaparib 20 µM, 100% = cells with rucaparib alone
[28] = at 0.0195 µM, OCI-P5x cells, without rucaparib
[29] = at 0.0781 µM, OCI-C5x cells, with rucaparib 10 µM, 100% = cells with rucaparib alone
[30] = at 0.0781 µM, OCI-C5x cells, without rucaparib
[31] = at 0.0781 µM, OCI-P5x cells, with rucaparib 20 µM, 100% = cells with rucaparib alone
[32] = at 0.0781 µM, OCI-P5x cells, without rucaparib
[33] = at 0.313 µM, OCI-C5x cells, with rucaparib 10 µM, 100% = cells with rucaparib alone
[34] = at 0.313 µM, OCI-C5x cells, without rucaparib
[35] = at 0.313 µM, OCI-P5x cells, with rucaparib 20 µM, 100% = cells with rucaparib alone
[36] = at 0.313 µM, OCI-P5x cells, without rucaparib
[37] = at 1.25 µM, OCI-C5x cells, with rucaparib 10 µM, 100% = cells with rucaparib alone
[38] = at 1.25 µM, OCI-C5x cells, without rucaparib
[39] = at 1.25 µM, OCI-P5x cells, with rucaparib 20 µM, 100% = cells with rucaparib alone
[40] = at 1.25 µM, OCI-P5x cells, without rucaparib
[41] = at 5 µM, OCI-C5x cells, with rucaparib 10 µM, 100% = cells with rucaparib alone
[42] = at 5 µM, OCI-C5x cells, without rucaparib
[43] = at 5 µM, OCI-P5x cells, with rucaparib 20 µM, 100% = cells with rucaparib alone
[44] = at 5 µM, OCI-P5x cells, without rucaparib

CC[C@@H]1C(=O)N(C)c2cnc(Nc3ccc(C(=O)NC4CCC(N5CCN(CC6CC6)CC5)CC4)cc3OC)nc2N1C(C)C (stereo partly specified)
4.31: SSMD [9]
inactive: plate-normalised HSF1 focus index [9] 1.16 | viability [10, 13] 101% | viability [10, 14] 104% | viability [10, 16] 102% | viability [10, 17] 107% | viability [10, 18] 102% | viability [10, 19] 100%
active: AC50 [1] 0.0742 µM | AC50 [2] 6.62 µM | AC50 [3] 2.35 µM | AC50 [4] 5.9 µM | AC50 [5] 0.0525 µM | AC50 [6] 20.9 µM | AC50 [7] 4.17 µM | IC50 [8] 6.61 µM | viability [10, 15] 97.4% | viability [10, 20] 95.9% | viability [10, 21] 89.2% | viability [10, 22] 87.7% | viability [10, 23] 84.5% | viability [10, 24] 26.8% | viability [10, 25] 51.8% | viability [10, 26] 43.7% | viability [10, 27] 64.2% | viability [10, 28] 18.3% | viability [10, 29] 49.3% | viability [10, 30] 32.9% | viability [10, 31] 67.2% | viability [10, 32] 20.5% | viability [10, 33] 41.4% | viability [10, 34] 36.3% | viability [10, 35] 70.1% | viability [10, 36] 17.3% | viability [10, 37] 26.6% | viability [10, 38] 25.2% | viability [10, 39] 9.33% | viability [10, 40] 13.8% | viability [10, 41] 4.03% | viability [10, 42] 21.5% | viability [10, 43] 1.64% | viability [10, 44] 12.5%
7310: cell count [9]

c1ccc2c(CCNc3ccc(Nc4ccncc4)cc3)c[nH]c2c1
-0.197: SSMD [9]
2540: cell count ([11]; measured here: total cells with miR-34 induction, stronger effect = lower value)
2490: cell count ([11]; measured here: total cells without miR-34 induction)
inactive: fold change ([11]; stronger effect = lower value, cell number ratio, induced over uninduced) 1.02 | plate-normalised HSF1 focus index [9] 0.99 | z-score ([12]; MELAS cybrid survival, CellTiter-Glo 48 h, stronger effect = higher value) -0.455 | viability [10, 13] 116% | viability [10, 14] 111% | viability [10, 15] 114% | viability [10, 16] 116% | viability [10, 17] 116% | viability [10, 18] 111% | viability [10, 19] 117% | viability [10, 20] 121% | viability [10, 21] 116% | viability [10, 23] 112% | viability [10, 24] 119% | viability [10, 25] 111% | viability [10, 26] 105% | viability [10, 27] 111% | viability [10, 28] 122% | viability [10, 29] 104% | viability [10, 30] 111% | viability [10, 31] 112% | viability [10, 32] 122% | viability [10, 33] 110% | viability [10, 34] 101% | viability [10, 36] 110% | viability [10, 37] 107% | viability [10, 38] 107% | viability [10, 40] 104% | viability [10, 42] 106%
-0.307: z-score ([12]; Rieske KO mouse fibroblast survival, CellTiter-Glo 72 h)
active: AC50 [1] 18.6 µM | AC50 [2] 18.7 µM | AC50 [3] 18.7 µM | AC50 [4] 20.9 µM | AC50 [5] 26.3 µM | AC50 [7] 23.5 µM | IC50 [8] 5.9 µM | viability [10, 22] 99.7% | viability [10, 35] 99.7% | viability [10, 39] 94.3% | viability [10, 41] 25.5% | viability [10, 43] 78.5% | viability [10, 44] 99%
1.37: fold change ([11]; measured here: relative caspase fold change +Dox/-Dox)
6510: cell count [9]
